# This is a sample that favours compounds with a hit; in the whole collection about 3.6% have one here.
# mHTT-CaM PPI inh – mHTT-calmodulin interaction abrogation. AlphaScreen His-mHTT/GST-CaM binding, luminescence. inhibition, % at 15 µM. hit rate 3.6% among 190,000;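 also: 0% = both proteins with DMSO and 100% = one protein alone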
# Pf apPOL block – Pf-apPOL DNA polymerase inhibition; hit rate 0.25% among 210,000; inhibition, % at 10 µM; Recombinant Pf-apPOL, molecular beacon fluorescence, 1.5 h
# Starred values were filed as active, the others as inactive; . = no result given. Rule as the data show it: active = inhibition above about 50%; inactive = the rest.
SMILES,mHTT-CaM PPI inh,Pf apPOL block
O=C(CN1CCN(C(=O)Nc2ccccc2)CC1=O)N1CCC2(CC1)OCCO2,-2,-2
COc1ccc(OC)c(C(c2c(O)c3ccccc3oc2=O)c2c(O)c3ccccc3oc2=O)c1,55*,-21
COc1cc(/C=C/[N+](=O)[O-])cc(I)c1O,52*,-3
OCCN(CCc1ccccc1)Cc1ccccc1,-14,-6
CC(C)C(=O)NC(Oc1ccccc1)C(Cl)(Cl)Cl (stereo not given),-16,-4
O=c1oc2ccccc2c(O)c1C(c1ccccc1[N+](=O)[O-])c1c(O)c2ccccc2oc1=O,24,-5
COc1ccc(CN2CCN(c3cccc(Cl)c3)CC2)cc1O,12,-5
COc1ccc(N2CCN(Cc3cccc(Cl)c3Cl)CC2)cc1,56*,5
CN1CCNC2(CCCC2)C1,-1,-7
O=c1[nH]c(=S)[nH]c(O)c1C=C1C=CC=N1,.,89*
CCc1cc2c(=O)c(-c3ccc4c(c3)OCCO4)c(C)oc2cc1OC(=O)N(C)C,0,3
O=P(Nc1ccccc1I)(Oc1ccccc1)Oc1ccccc1,-25,-2
OC12CCCCC1C(c1ccccc1F)NCC2 (stereo not given),-1,-6
COC(=O)c1ccc(CCl)s1,100*,.
Cc1cccc(C=C2Oc3cc(OC(=O)N(C)C)ccc3C2=O)c1,3,-7
CCN(CC)C(=O)c1ccc2c(c1)C1C=CCC1C(c1ccc([N+](=O)[O-])cc1)N2 (stereo not given),70*,-2
Cc1c(C#N)c(N)n(CC2CCCO2)c1C (stereo not given),22,.
COc1ccccc1N1CCN(C(=O)C(O)(c2ccccc2)c2ccccc2)CC1,82*,-13
O=C(CN1C(=O)CN=C(c2ccccc2)c2cc(Cl)ccc21)NCc1cccc(Cl)c1,91*,-12
CSc1ccc(C2C3C(=NN2C(C)=O)C2CCN3CC2)cc1 (stereo not given),-4,-1
O=C(COc1cccc(Cl)c1)N1CCCN(C2CCN(Cc3ccccc3)C2=O)CC1 (stereo not given),75*,0
CCC1(CC)C(=O)NC(=N)NC1=O,2,10
CNC(=O)Oc1cc([N+](=O)[O-])cc2cccnc12,100*,-9
Oc1ccc(CN2CCN(c3cccc(Cl)c3)CC2)cc1,-4,-9
COc1ccc(C2(CN)CCOCC2)cc1OC,-2,-7
SMILES,mHTT-CaM PPI inh,Pf apPOL block
COc1ccc(N2CCN(Cc3ccc(F)cc3)CC2)cc1,22,0
O=[N+]([O-])c1ccc(Cl)c2nonc12,96*,.
Cc1ccc(CN2CCN(Cc3ccccc3)CC2)cc1,1,-11
COc1cc(CN2CCN(c3cccc(Cl)c3)CC2)cc(I)c1O,58*,-6
Cc1cccc(N2CCN(Cc3cccc(Cl)c3)CC2)c1C,-16,-6
Cn1cc(C(=O)Nc2ccc3c(c2)OCCO3)c2cccnc21,6,3
CCN1C(=O)NC(=O)/C(=C/c2cn(CC(=O)NCc3ccco3)c3ccccc23)C1=O,51*,-1
CC12CCC3(CC1CCC1C2CCC2(C)C1CCC2(C)O)OCCO3 (stereo not given),.,-5
C=Cc1cccc2c1OC1(C)NC(=S)NC2C1C(=O)OCC (stereo not given),0,-9
O=C(Cc1ccccc1)N1CCN(Cc2ccccc2[N+](=O)[O-])CC1,-1,-6
C1=CCC(c2cccnc2)NC1 (stereo not given),.,-7
O=c1oc2ccccc2c(O)c1C(c1ccc([N+](=O)[O-])cc1)c1c(O)c2ccccc2oc1=O,71*,-7
CCCCN=C(N)N[N+](=O)[O-],.,-1
COC(=O)c1n[nH]c([N+](=O)[O-])c1[N+](=O)[O-],-5,.
Cc1cccc(-n2c(-c3cccnc3)nc3ccccc3c2=O)c1,100*,-10
CCOc1cc(/C=C/[N+](=O)[O-])cc(Br)c1O,78*,-15
CCOc1ccccc1N1CCN(Cc2ccccc2)CC1,-6,-10
Nc1ccc([N+](=O)[O-])c2nonc12,53*,.
Cc1ccc(NC(=O)CN2C(=O)C(C)N=C(c3ccccc3)c3ccccc32)c(C)c1 (stereo not given),8,-4

# Assay outcomes deposited in PubChem by University of Kansas High Throughput Screening Laboratory.
